Data taken from ChEMBL document CHEMBL3988442, “University of Dundee, Small-Polar-MMV Screening Library” (2021).
For part of these data: Results with a measured potency or affinity are listed apart.

Key:
Parameters in all cases: scale not given: direction of the effect not stated beside the values
[1] = target: Protein translocase subunit SecA (Escherichia coli (strain K12)) (UniProt P10408); experiment: Assay to Identify E. coli SecA ATPase Inhibitors; assay type: functional; settings: 30 µM
[2] = target: T1, Ubiquitin-activating enzyme e1, putative (Leishmania donovani (strain BPK282A1)) (UniProt E9BSI1); experiment: Leishmania donovani Ubiquitin Activating Enzyme (LdE1); assay type: functional; settings: 30 µM
T1 sequence (whole entry): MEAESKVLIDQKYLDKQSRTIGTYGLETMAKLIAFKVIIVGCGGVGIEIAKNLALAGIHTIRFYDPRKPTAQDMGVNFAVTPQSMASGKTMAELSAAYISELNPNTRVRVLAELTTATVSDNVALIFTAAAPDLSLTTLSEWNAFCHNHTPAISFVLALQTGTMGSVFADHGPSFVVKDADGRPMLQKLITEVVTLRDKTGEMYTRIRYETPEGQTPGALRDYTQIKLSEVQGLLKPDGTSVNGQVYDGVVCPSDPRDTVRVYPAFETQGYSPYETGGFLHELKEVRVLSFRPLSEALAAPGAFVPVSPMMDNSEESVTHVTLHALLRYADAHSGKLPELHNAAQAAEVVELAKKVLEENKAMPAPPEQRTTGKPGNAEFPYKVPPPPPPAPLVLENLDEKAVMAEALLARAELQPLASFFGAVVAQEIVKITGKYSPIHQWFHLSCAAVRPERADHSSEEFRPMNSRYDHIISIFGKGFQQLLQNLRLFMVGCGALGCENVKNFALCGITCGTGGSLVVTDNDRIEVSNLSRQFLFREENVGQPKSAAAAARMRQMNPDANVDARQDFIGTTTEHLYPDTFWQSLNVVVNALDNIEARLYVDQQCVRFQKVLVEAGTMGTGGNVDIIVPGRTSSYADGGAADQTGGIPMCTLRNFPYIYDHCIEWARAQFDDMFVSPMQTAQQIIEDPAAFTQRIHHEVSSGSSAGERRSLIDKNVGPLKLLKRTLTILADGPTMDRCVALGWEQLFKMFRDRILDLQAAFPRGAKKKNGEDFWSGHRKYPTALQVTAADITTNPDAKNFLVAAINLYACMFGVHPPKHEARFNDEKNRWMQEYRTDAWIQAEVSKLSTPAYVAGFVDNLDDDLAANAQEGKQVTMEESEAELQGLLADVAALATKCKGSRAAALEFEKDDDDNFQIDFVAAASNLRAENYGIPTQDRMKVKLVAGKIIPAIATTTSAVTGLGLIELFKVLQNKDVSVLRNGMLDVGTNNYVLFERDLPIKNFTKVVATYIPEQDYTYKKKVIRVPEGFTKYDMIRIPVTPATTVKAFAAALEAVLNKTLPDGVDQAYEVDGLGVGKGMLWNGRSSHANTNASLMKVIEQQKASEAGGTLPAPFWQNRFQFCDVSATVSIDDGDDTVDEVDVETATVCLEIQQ

[3] = target: AMP-activated protein kinase, AMPK (Homo sapiens) (UniProt P54646+O43741+P54619+Q9UGJ0+Q9Y478+Q13131+Q9UGI9); experiment: AMP-dependent Kinase enzyme assay. An in vitro enzyme assay that detects ADP turnover that is directly proportional to AMPK activity. This uses naive AMPK that is activated during the assay with MK-8722; assay type: functional; settings: 30 µM
[4] = target: Sialic acid-binding Ig-like lectin 9 (Homo sapiens) (UniProt Q9Y336); experiment: Hs-Siglec9 ALPHAscreen SOP 20170721; settings: 10 µM
Trypanosoma cruzi = experiment: Trypanosoma cruzi phosphomannomutase and mannose-1-phosphate guanylyltransferase assay; assay type: functional; settings: 10 µM
[5] = target: T2, Arginase-2, mitochondrial (Homo sapiens) (UniProt P78540); experiment: in vitro enzyme assay to detect the production of urea directly proportional to the activity of Arginase II; assay type: functional; settings: 33.3 µM; further: in the data most compounds retested in dose-response had high values
T2 sequence (whole entry): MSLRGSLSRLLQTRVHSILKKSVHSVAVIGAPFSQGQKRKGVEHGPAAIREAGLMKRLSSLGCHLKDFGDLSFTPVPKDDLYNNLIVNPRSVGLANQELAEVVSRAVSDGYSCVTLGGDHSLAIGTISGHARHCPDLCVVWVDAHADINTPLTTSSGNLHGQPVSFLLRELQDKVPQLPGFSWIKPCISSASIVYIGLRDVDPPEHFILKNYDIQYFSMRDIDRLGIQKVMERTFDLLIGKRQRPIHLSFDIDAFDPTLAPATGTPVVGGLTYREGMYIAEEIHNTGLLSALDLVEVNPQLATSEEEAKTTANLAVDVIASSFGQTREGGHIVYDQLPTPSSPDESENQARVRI

[6] = target: T3, Proteasome subunit beta (Trypanosoma cruzi) (UniProt O96673); experiment: Trypanosoma cruzi proteasome chymotrypsin-like activity (TcProtChymo) assay.; further: in the data most compounds retested in dose-response had high values; assay type: functional; settings: 9.37 µM
T3 sequence (whole entry): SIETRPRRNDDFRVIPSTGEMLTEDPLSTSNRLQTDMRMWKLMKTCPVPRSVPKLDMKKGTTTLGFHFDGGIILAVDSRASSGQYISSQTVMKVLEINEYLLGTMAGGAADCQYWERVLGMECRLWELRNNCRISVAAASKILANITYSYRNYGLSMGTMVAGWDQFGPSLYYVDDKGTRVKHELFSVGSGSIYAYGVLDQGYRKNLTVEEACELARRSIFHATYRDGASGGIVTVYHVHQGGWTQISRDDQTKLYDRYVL

Homo sapiens = species: Homo sapiens; experiment: To identify inhibition of the IFN signalling (Jak-Stat) pathway via expression of an eGFP reporter gene under the control of an IFN-stimulated response element (ISRE) containing MxA promoter.; assay type: functional; settings: 30 µM
[7] = target: T4, Tyrosyl-tRNA synthetase, putative (Trypanosoma cruzi (strain CL Brener)) (UniProt Q4DSP6); experiment: Trypanosoma cruzi tyrosyl tRNA synthetase (TcYRS) _High Tyrosine SOP; assay type: functional; settings: 30 µM; further: in the data most compounds retested in dose-response had high values
T4 sequence (whole entry): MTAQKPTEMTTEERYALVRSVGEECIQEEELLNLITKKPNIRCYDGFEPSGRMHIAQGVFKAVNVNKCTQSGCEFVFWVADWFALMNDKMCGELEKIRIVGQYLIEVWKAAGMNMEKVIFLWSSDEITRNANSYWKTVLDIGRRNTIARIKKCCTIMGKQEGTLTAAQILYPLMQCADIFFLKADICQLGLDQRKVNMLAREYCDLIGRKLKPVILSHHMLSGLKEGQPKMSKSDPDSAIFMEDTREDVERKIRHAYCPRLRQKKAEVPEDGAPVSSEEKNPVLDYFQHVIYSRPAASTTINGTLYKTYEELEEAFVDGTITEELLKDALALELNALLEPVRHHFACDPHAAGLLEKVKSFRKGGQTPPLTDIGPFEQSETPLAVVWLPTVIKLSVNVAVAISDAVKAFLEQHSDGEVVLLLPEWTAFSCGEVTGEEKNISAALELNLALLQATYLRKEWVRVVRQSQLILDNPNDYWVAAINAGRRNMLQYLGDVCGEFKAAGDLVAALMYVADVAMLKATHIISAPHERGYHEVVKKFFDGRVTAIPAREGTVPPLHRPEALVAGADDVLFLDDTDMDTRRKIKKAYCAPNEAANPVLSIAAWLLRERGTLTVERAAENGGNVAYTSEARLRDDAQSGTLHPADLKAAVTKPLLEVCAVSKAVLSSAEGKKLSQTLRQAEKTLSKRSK

[8] = target: T4, Tyrosyl-tRNA synthetase, putative (Trypanosoma cruzi (strain CL Brener)); experiment: Trypanosoma cruzi tyrosyl tRNA synthetase (TcYRS) SOP; assay type: functional; settings: 30 µM
[9] = target: Chromo domain-containing protein 1 (Saccharomyces cerevisiae (strain ATCC 204508 / S288c) (Baker's yeast)) (UniProt P32657); experiment: ScCHD-1 Enzyme Inhibition Assay; assay type: functional; settings: 30 µM; further: in the data most compounds retested in dose-response had high values
Chromo domain-containing protein 1 (Saccharomyces cerevisiae (strain ATCC 204508 / S288c) (Baker's yeast)), sequence (P32657 whole entry, the tested form may be a part): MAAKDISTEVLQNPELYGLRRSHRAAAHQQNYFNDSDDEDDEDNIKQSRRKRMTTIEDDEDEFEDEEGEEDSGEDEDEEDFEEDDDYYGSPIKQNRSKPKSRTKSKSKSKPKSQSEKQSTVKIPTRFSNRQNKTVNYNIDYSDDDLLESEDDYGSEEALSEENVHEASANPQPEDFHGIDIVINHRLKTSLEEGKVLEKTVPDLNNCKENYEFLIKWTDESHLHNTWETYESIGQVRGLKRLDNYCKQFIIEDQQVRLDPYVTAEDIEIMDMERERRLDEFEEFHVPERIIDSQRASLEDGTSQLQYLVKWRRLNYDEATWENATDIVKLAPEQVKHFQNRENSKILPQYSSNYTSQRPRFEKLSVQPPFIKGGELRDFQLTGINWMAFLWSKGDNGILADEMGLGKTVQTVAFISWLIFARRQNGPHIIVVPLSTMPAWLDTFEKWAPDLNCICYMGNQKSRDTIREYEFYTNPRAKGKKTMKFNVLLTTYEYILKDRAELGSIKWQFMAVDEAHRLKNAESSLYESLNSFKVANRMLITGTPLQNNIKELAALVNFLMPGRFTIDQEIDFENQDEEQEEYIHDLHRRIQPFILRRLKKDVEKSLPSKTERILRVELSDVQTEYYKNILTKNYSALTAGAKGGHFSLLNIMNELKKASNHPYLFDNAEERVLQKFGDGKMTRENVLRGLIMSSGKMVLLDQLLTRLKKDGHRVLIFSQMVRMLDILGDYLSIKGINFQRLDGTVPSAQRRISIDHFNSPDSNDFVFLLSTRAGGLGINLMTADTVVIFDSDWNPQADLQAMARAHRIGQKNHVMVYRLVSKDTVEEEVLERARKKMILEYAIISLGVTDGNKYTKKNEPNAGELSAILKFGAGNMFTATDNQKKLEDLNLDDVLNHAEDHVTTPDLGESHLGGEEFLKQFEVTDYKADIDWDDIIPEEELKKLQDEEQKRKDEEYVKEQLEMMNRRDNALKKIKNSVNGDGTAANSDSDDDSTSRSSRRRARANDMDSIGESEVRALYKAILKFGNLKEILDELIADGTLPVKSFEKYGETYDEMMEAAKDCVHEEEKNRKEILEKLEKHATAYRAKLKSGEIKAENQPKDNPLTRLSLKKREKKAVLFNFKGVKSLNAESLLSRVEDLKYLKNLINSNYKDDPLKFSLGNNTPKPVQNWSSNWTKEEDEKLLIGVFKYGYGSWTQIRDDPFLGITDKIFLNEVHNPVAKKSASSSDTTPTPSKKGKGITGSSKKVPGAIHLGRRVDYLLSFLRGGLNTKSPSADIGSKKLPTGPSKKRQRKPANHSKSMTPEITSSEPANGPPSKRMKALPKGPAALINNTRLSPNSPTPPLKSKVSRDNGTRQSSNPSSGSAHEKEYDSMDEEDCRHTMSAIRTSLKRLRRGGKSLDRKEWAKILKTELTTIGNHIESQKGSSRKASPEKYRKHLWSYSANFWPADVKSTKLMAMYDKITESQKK

Protein translocase subunit SecA (Escherichia coli (strain K12)), sequence (P10408 whole entry): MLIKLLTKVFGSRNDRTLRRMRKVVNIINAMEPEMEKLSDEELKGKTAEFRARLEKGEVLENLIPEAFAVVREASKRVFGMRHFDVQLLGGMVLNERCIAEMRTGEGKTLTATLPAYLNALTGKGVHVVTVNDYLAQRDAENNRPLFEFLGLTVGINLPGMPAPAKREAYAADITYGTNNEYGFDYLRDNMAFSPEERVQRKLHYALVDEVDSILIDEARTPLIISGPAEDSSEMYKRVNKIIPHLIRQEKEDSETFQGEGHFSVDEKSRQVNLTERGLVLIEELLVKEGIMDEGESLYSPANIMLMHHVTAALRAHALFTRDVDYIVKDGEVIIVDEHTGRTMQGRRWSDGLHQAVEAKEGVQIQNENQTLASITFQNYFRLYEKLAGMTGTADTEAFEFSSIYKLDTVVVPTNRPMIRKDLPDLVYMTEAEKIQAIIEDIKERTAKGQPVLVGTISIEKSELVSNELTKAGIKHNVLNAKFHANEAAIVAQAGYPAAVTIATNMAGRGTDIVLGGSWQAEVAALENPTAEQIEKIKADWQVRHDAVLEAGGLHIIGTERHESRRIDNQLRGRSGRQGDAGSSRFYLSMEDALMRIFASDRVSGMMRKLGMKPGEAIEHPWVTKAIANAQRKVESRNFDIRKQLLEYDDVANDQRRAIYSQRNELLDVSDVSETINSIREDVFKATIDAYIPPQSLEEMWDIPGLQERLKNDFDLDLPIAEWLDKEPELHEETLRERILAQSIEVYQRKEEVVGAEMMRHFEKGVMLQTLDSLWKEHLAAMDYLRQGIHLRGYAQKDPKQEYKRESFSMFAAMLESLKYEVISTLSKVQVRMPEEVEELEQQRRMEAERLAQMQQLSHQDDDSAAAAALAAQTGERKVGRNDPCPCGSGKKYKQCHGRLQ
Sialic acid-binding Ig-like lectin 9 (Homo sapiens), sequence (Q9Y336 whole entry): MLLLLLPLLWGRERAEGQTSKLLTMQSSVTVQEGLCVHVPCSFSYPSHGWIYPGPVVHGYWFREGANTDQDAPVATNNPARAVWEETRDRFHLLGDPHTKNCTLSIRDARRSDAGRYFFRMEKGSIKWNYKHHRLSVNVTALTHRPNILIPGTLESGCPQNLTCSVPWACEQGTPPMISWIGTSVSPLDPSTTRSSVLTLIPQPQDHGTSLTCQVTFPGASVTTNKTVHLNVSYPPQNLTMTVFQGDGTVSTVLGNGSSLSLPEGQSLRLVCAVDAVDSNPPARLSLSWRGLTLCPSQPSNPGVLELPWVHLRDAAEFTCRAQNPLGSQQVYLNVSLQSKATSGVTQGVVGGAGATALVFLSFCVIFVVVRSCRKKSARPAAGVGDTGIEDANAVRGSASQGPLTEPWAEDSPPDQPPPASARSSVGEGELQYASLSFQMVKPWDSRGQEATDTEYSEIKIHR

Structure (SMILES)	Percent Effect [1] [%]	Percent Effect [2] [%]	Percent Effect [3] [%]	Percent Effect [4] [%]	Percent Effect (Trypanosoma cruzi) [%]	Percent Effect [5] [%]	Percent Effect [6] [%]	Percent Effect (Homo sapiens) [%]	Percent Effect [7] [%]	Percent Effect [8] [%]	Percent Effect [9] [%]
Cc1csc([C@@H]2C[C@@H]3CCN(C(=O)c4cc(C)on4)C[C@H]3O2)n1	-3.41	20.8	-1.54	-4.81	4.04	5.81	11.7	12.7	4.23	16.7	-9.47
Cc1ccc(C(=O)NS(=O)(=O)c2cccc3cnccc23)c(=O)[nH]1	-5.08	13.5	-0.0909	7.48	0.65	1.66	6.64	13	6.93	15.8	2.35
COc1cc(CNCc2c(C)nn(C)c2N(C)C)ccn1	-2.79	5.41	-15.9	8.34	4.25	-3.61	1.62	9.11	4.43	18.5	-11.1
Cc1nnc(N2CCCC3(CN(Cc4ccc(C)s4)CCO3)C2)o1 (stereo unspecified)	0.137	5.48	-2.15	8.14	3.97	-5.19	13.1	-2.59	2.08	6.17	-3.69
CC(C(=O)N1CCCN(c2ncccc2C#N)CC1)n1cccn1 (stereo unspecified)	-3.42	10.5	0.522	-3.82	-6.63	4.68	4.32	3.06	5.42	11.1	-6.77
Cc1nc(C)n(CC2CN(Cc3cccc4c3OCCO4)CCO2)n1 (stereo unspecified)	-6.14	18.4	-1.72	0.869	3.46	1.08	1.78	2.86	11.3	28.4	-8.32
CCc1ccc(S(=O)(=O)Nc2cn(C)cc(Br)c2=O)cc1	-3.35	5.41	-3.87	18.4	4.25	-0.952	11.6	6.27	2.65	12.2	-5.04
CCCc1nc(C)c(C(=O)NS(=O)(=O)c2ccc(C#N)cc2)s1	-4.98	10.8	-2.15	25.9	6.18	0.476	9.14	2.07	0.529	9.76	-9.01
Cc1cn2nc(N3CCCC3Cn3nc(C)cc3C)sc2n1 (stereo unspecified)	-2.86	6.33	3.5	0.585	1.74	-0.645	9.43	19.6	4.17	7.59	-20
COCc1nc2cc(NCc3ccncc3)ccc2o1	6.12	54	-108	-0.763	-1.76	9.58	13.4	-8.66	4.95	-1.22	2.52
CCc1nc2n(n1)CC(Nc1cc(C)nc3ncnn13)CC2 (stereo unspecified)	-3.29	8.22	-10.8	12.4	5.68	8.64	14.4	18.4	3.23	12.5	-7.89
Cc1ccc(-c2nc(CN3CCc4nn(C)c(=O)cc4C3)co2)cc1	-3.32	35.1	-173	1.71	-2.74	1.2	17.1	11.3	3.45	13.6	-6.66
COc1ncc(-c2nccn2CCN(C)C)cn1	-3.87	-2.7	-2.61	1.15	-0.965	-3.81	20.9	2.02	-2.65	2.44	-3.6
CCNC(c1ccc(OC)cc1)c1cccnc1 (stereo unspecified)	-5.06	-1.27	5.52	9.44	-1.74	-0.645	3.94	6.89	1.04	5.06	-10.2
Cc1ccc(C(=O)NCCS(C)(=O)=O)c(=O)[nH]1	-3.94	16.2	-7.64	-5.87	4.88	10.4	16.1	7.03	9.9	15.8	-5.72
Cn1cc(C(=O)NC[C@@H]2OC[C@H]3CN(S(C)(=O)=O)CC[C@H]32)cn1	-0.605	-74	-4.74	17	7.74	-1.6	11	9.87	5.21	1.24	-6.34
O=C(c1ccc2c(c1)OCO2)N1CCCSCC1CN1CCCC1 (stereo unspecified)	-4.51	7.79	6.33	7.89	-1.08	5.81	8.53	-0.0393	8.47	11.5	-7.09
CCn1cnnc1CNC(=O)N(C)Cc1ccc(F)c(F)c1	-2.13	18.9	-11.7	14.1	1.04	-5.21	7.57	8.28	7.39	18.5	-7.63
CC(NC1(CNC(=O)C(C)(C)C#N)CCOCC1)c1ccccc1 (stereo unspecified)	-11.4	0	-1.47	-3.49	-3.03	-1.74	4.89	7	-7.53	-3.7	-3.14
CC1CCN(CCNC(=O)c2cncnc2C(C)C)CC1	0.314	4.17	-2.65	-7.34	-5.34	2.21	11.1	0.616	1.05	5.13	-2.34
O=C(c1ccsc1)N1CCc2c(COCc3ccncc3)cncc2C1	0.395	-8.22	0.499	1.44	-0.397	1.2	10	3.9	3.12	3.7	-0.158
